The values that follow come from PubChem BioAssay (NCI).

What all share (experiment): NCI-60 one-dose screen, 48 h (100 = growth as untreated, 0 = no growth, -100 = all killed)
The subject of test [1] is NCI-H23 lung. The note with it: 10 µM unless noted.
Test [2] relates to NCI-H226 lung. To be noted: 10 µM unless noted.
Test [3] deals with NCI-H322M lung. To be noted: 10 µM unless noted.
Test [4] deals with HOP-62 NSCLC. The note with it: 10 µM unless noted.
Test [5] has as its system NCI-H460 lung. The note with it: 10 µM unless noted.
Test [6] deals with HOP-92 NSCLC. The note with it: 10 µM unless noted.
Test [7] deals with NCI-H522 lung. The note with it: 10 µM unless noted.
The test system of test [8] is A549/ATCC NSCLC. The note with it: 10 µM unless noted.
Test [9] concerns 786-0 renal. To be noted: 10 µM unless noted.
The test system of test [10] is COLO 205 colon. The note with it: 10 µM unless noted.
For test [11], the system named is DU-145 prostate. The note with it: 10 µM unless noted.
Test [12] deals with K-562 leukemia. To be noted: 10 µM unless noted.
Test [13] relates to MALME-3M melanoma. To be noted: 10 µM unless noted.
Test [14] concerns MDA-MB-231 breast. The note with it: 10 µM unless noted.
In test [15] the test system is RXF 393 renal. The note with it: 10 µM unless noted.
The subject of test [16] is SF-268 CNS. To be noted: 10 µM unless noted.
For test [17], the system named is SF-295 CNS. The note with it: 10 µM unless noted.
The test system of test [18] is SF-539 CNS. The note with it: 10 µM unless noted.
Test [19] has as its system UACC-257 melanoma. To be noted: 10 µM.
Test [20] has as its system M14 melanoma. The note with it: 10 µM unless noted.

Compounds without any hit were thinned out: in the full panel of roughly 83,000, 20% have a hit.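 48-hour exposure, single concentration, 96-well plates; percent growth endpoint where 0 means no net growth. Active: below 10.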 Unmarked numbers belong to inactive results. The source made the active and inactive calls.

Take `Nc1ccc(-c2nnc(SCc3ccc(O)c4ncccc34)o2)cc1`: the growth in test [1] was 3.69% (active); in [2], -12.5% (active); in test [3], -0.446% (active); in [4], -5.24% (active); in test [5] it was -46.8% (active); in test [6], -36.8% (active). Moreover, the growth in test [7] was -2.05% (active); in [8] it was -1.54% (active); in test [9], 7.93% (active); in test [10] it was 1.77% (active); in [11], 9.69% (active); in test [12], 3.52% (active). For the same compound, the growth is -2.77% (active) in [13]; 33.8% in [14]; -14.8% (active) in [15]; 1.12% (active) in test [16]; -21.6% (active) in test [17]; -14.1% (active) in [18]. Also, the growth in test [19] is -20.4% (active); in [20] it was -38.8% (active).

As for `N#Cc1c(NC(=O)c2ccccc2C(F)(F)F)sc2c1CCC(=O)C2`, the growth in test [1] was 3.19% (active); in [2], 13.6%; in test [3], 95.5%; in test [4], 33%; in [5], 13.5%; in [6], -36.7% (active). Also, the growth in test [7] is -4.76% (active); in [8] it was 75.4%; in test [9] it was 28.7%; in test [10] it was -18.2% (active); in [11] it was 33.8%; in [12], 10.9%. In addition, the growth in [13] is -17.3% (active); in [14] it was 3.09% (active); in [15] it was -23.8% (active); in test [16], 18.9%; in test [17], 11%; in test [18] it was -28.9% (active). Further, in test [19], the growth was -9.8% (active).

`C/C(=N\NC(=O)CSc1nc2sc3c(c2c(=O)n1-c1ccccc1)CCC(C)C3)c1ccc(Cl)cc1` (configuration not stated): the growth is 28.2% in test [1]; -1.29% (active) in test [2]; 51.3% in test [3]; 34.5% in test [4]; 4.18% (active) in test [5]; -1.5% (active) in test [6]. Moreover, the growth in test [7] was 22.2%; in test [8], 42.5%; in [9], 7.93% (active); in [10], 26.5%; in test [11], 22.8%; in test [12], 16.5%. Moreover, the growth in test [13] is 29.1%; in test [14], 39.8%; in test [15] it was -23.3% (active); in [16], 23.8%; in [17], 40.9%; in [18], 18.5%. The growth in [19] was 75%; in test [20], -34% (active).

`Oc1ccc(CSc2nnc(-c3ccccc3)o2)c2cccnc12`: the growth in [1] was 27.8%; in [2], 51.2%; in test [3], 25.7%; in test [4] it was 13.8%; in test [5], 2.23% (active); in test [6], -3.86% (active). The growth was 22.6% in test [7]; 17.6% in [8]; 24.5% in test [9]; 98.9% in test [10]; 30% in [11]; 10.4% in [12]. Moreover, the growth in [13] is 36.1%; in test [14], 47%; in test [15], 24.5%; in [16], 21.8%; in test [17], 2.18% (active); in test [18] it was 13.2%. Besides, the growth in test [19] was 6.39% (active); in [20], 15.5%.

In the case of `CCOC(=O)Nc1cccc(-n2cnc3cc(-c4ccc(O)cc4)ccc32)c1`, the growth is 32.3% in test [1]; 33.3% in test [2]; 47.3% in [3]; 46.7% in test [4]; 4.77% (active) in test [5]; 116% in test [6]. Also, the growth was -12.7% (active) in [7]; 28.3% in test [8]; 31.6% in [9]; -4.06% (active) in test [10]; 19.7% in test [11]; 7.15% (active) in [12]. Besides, the growth in test [13] is 77.7%; in test [14], 33.7%; in test [15], -12.8% (active); in test [16], 38.9%; in test [17] it was 14.6%; in test [18], 4.17% (active). The growth was 83.6% in [19] and 29.6% in test [20].

With `Cc1ccc(S(=O)(=O)N/N=C/c2cn(-c3ccc(F)cc3)nc2-c2ccc(S(C)(=O)=O)cc2)cc1`, the growth in [1] was 104%; in [2] it was 102%; in test [3], 106%; in [4] it was 101%; in test [5] it was 108%; in test [6], 89.7%. Besides, the growth is 95.3% in test [7]; 101% in test [8]; 100% in test [9]; 107% in test [10]; 114% in test [11]; 102% in test [12]. The growth in [13] was 71%; in test [14], 104%; in [15], 117%; in test [16], 104%; in test [17], 103%; in [18] it was 97.7%. The growth in test [19] is 99.3%.

For `O=C(NNc1nc2cc(F)c(F)cc2n2cccc12)c1cccnn1`, the growth in test [1] is 25.9%; in [2], 4.29% (active); in test [3], 26.2%; in [4], 20.2%; in [5], 8.06% (active); in test [6] it was 75.4%. Moreover, the growth in test [7] is -8.32% (active); in test [8] it was 14.1%; in test [9], 19.2%; in [10], 9.86% (active); in test [11], 24.3%; in test [12], 13.3%. Besides, the growth in [13] is 17.8%; in test [14], 32.4%; in test [15] it was 40.1%; in test [16] it was 14%; in test [17] it was 8.56% (active); in [18], 0.368% (active). Moreover, the growth is 5.44% (active) in [19] and 11.2% in test [20].

Regarding `Cc1cc2nc(C(Cl)Cl)nc(-c3ccco3)n2n1`, the growth in [1] is 76.8%; in test [2] it was 95.6%; in [3], 23.3%; in test [4], 47.9%; in [5] it was 0.56% (active); in test [6] it was 79.5%. The growth in test [7] is 93.9%; in test [8] it was 3.5% (active); in [9], 96.2%; in [10], 25.8%; in test [11] it was -12.5% (active); in [12], 89.7%. In addition, the growth in test [13] is 108%; in test [14], 64.2%; in [15] it was 12.5%; in [16], 81.2%; in [17], 20.3%; in [18] it was 66.1%. Further, in test [19], the growth was 92.9%.
